Assay [1] can be described thus: NCI Yeast Anticancer Drug Screen. Data for the rad50 strain (AID 155).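 Note: 0% = growth of vehicle-only cultures of the same strain.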 Conditions: S. cerevisiae rad50 strain growth inhibition; at 50.0 µM; stronger effect = higher value. Put shortly:
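DNA repair mutant yeast, compound exposure, growth read-out; inhibition is taken relative to vehicle.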

Assay [2] in a line: NCI Yeast Anticancer Drug Screen. Data for the mec2-1 strain (AID 157). Conditions: S. cerevisiae mec2-1 strain, at 50.0 µM, stronger effect = higher value. The method, boiled down:
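Compounds were applied to mec2-1 yeast cells. Their growth was then compared with that of vehicle-treated cultures to give growth inhibition.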

Assay [3] in a line: NCI Yeast Anticancer Drug Screen. Data for the sgs1 mgt1 strain (AID 161).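 Note: 0% = growth of cultures given vehicle only.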 As to conditions: S. cerevisiae sgs1 mgt1 strain, at 50.0 µM, stronger effect = higher value. Put shortly:
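Compounds are added to genetically altered yeast, and growth is compared with cultures given vehicle alone to give percent inhibition.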

Assay [4] in a line: NCI Yeast Anticancer Drug Screen. Data for the cln2 rad14 strain (AID 165).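 Note: 0% = growth equal to vehicle treated cultures.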 As to conditions: S. cerevisiae cln2 rad14 strain, at 50.0 µM, stronger effect = higher value. The method, boiled down: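 Strain: cln2 rad14 yeast, altered in cell cycle control and DNA damage repair. Read-out: growth inhibition vs vehicle.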
Assay [5] is described as follows: NCI Yeast Anticancer Drug Screen. Data for the bub3 strain (AID 167). As to conditions: S. cerevisiae bub3 mutant strain, at 50.0 µM, stronger effect = higher value. The method, boiled down: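 In this screen, a yeast mutant lacking normal mitotic checkpoint function is challenged with compound. Relative growth versus vehicle gives the inhibition value.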
Assay [6] is described as follows: NCI Yeast Anticancer Drug Screen. Data for the mlh1 rad18 strain (AID 175). As to conditions: S. cerevisiae mlh1 rad18 strain growth inhibition; at 50.0 µM; stronger effect = higher value. Put shortly:
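A repair-deficient yeast strain is exposed to test compound, and growth is scored relative to vehicle-treated controls.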

Each structure is given as a SMILES string. The panel holds about 79,000 compounds, 15% with a hit somewhere; the sample as a whole holds those more often. A number with no mark means an inactive call. Activity calls are given as the source filed them. Cut-off read from the data, not from the text of the source: active = growth inhibition above about 70%; inactive = the rest.

For the compound `CC1=C(C)CC2C(=O)c3c(O)ccc(O)c3C(=O)C2C1` (stereo unspecified), the growth inhibition in assay [1] was 28.9%; in assay [2], 44.9%; in assay [3], 52%; in assay [4], 4.15%; in assay [5], 39.9%; in assay [6], 50.1%.

With `CCc1ccccc1NC(=O)CC1NC(=O)CS1` (stereo unspecified), the growth inhibition is -8.95% in assay [1]; -9.3% in assay [2]; 4.4% in assay [3]; 9.9% in assay [4]; -30.4% in assay [5]; -21.4% in assay [6].

`NNS(=O)(=O)c1ccc(/C=C2\NC(=O)NC2=O)cc1`: the growth inhibition is -4.45% in assay [1]; 1.5% in assay [2]; -17.2% in assay [3]; 13.2% in assay [4]; -26.4% in assay [5]; 23.9% in assay [6].

In the case of `O=C(/C=N/O)Nc1ccccc1I`, the growth inhibition is 3.95% in assay [1]; -9.95% in assay [2]; 20.4% in assay [3]; 16.6% in assay [4]; 18.1% in assay [5]; -3.5% in assay [6].

In the case of `O=C1NC(=O)N2CCCOC2C1c1ccccc1` (stereo unspecified), the growth inhibition in assay [1] is 0.2%; in assay [2], -5.5%; in assay [3], 0.4%; in assay [4], -10.2%; in assay [5], -2.7%; in assay [6] it was 22.3%.

For the compound `NC1=NN(c2c(Cl)cc(Cl)cc2Cl)C(=O)C1`, the growth inhibition in assay [1] was 21.9%; in assay [2], -3.8%; in assay [3], 17.6%; in assay [4] it was 33.3%; in assay [5], 33%; in assay [6], 39.6%.

As to `C[Si](C)(OCCS(=O)(=O)O)C1S(=O)(=O)OCCOS1(=O)=O`, the growth inhibition in assay [1] is -18.7%; in assay [2], -21.4%; in assay [3], -12.9%; in assay [4] it was 8.6%; in assay [5] it was -16.8%; in assay [6], -18.4%.

In the case of `COc1ccc(N=Nc2sc(N)nc2-c2cccc([N+](=O)[O-])c2)cc1`, the growth inhibition in assay [1] is 5%; in assay [2] it was 4.85%; in assay [3], 10.1%; in assay [4], -13.8%; in assay [5], 8.6%; in assay [6] it was 11.7%.

In the case of `CCC(C)(C(=O)O)c1ccccc1` (stereo unspecified), the growth inhibition in assay [1] was 4.1%; in assay [2], -5.85%; in assay [3], -3.95%; in assay [4], -15.1%; in assay [5], -42.5%; in assay [6] it was 15.7%.

With `O=C(C(=O)c1ccccc1)c1ccccc1`, the growth inhibition in assay [1] is 9.35%; in assay [2], -0.75%; in assay [3] it was 11.7%; in assay [4], -22.1%; in assay [5], 9.9%; in assay [6], -1.15%.

`O=CNC(NC=O)c1ccccc1[N+](=O)[O-]`: the growth inhibition in assay [1] is 29.9%; in assay [2], 20.8%; in assay [3], 30.1%; in assay [4], 0.65%; in assay [5] it was 52.5%; in assay [6], 28.6%.

Regarding `CCOC(=O)C1(F)S(=O)(=O)OCCOS1(=O)=O`, the growth inhibition was -12.9% in assay [1]; -9.95% in assay [2]; -11.4% in assay [3]; -18.4% in assay [4]; 6.3% in assay [5]; -9.8% in assay [6].

As to `C=C1CC2(CC(c3ccccc3Cl)OC(c3ccccc3Cl)C2)OC1=O` (stereo unspecified), the growth inhibition in assay [1] was 27.2%; in assay [2] it was 47.2%; in assay [3], 23.2%; in assay [4], 33.2%; in assay [5], 20.7%; in assay [6], 18.8%.

On to `CCOc1ccc(NC(=O)Oc2ccc(-c3ccccc3)cc2)cc1`, for which the growth inhibition is 15.8% in assay [1]; 33.5% in assay [2]; 24.4% in assay [3]; -12% in assay [4]; 56.7% in assay [5]; 48.1% in assay [6].

For `FC(F)(F)c1cccc(NC(=S)SCc2ccc(Cl)c(Cl)c2)c1`, the growth inhibition in assay [1] is 98.3% (active); in assay [2], 98.8% (active); in assay [3], 98.8% (active); in assay [4] it was 99.1% (active); in assay [5], 98% (active); in assay [6], 98.2% (active).

Regarding `Cc1ccccc1NC=O`, the growth inhibition in assay [1] is -26%; in assay [2], -19.2%; in assay [3] it was -44.5%; in assay [4], 5.9%; in assay [5], -36.5%; in assay [6], -13%.

Regarding `CC(=NCCN=C(C)c1ccccc1O)c1ccccc1O.[Cu]`, the growth inhibition in assay [1] was -17.9%; in assay [2], -8.05%; in assay [3], 2.25%; in assay [4] it was -23.6%; in assay [5] it was -6.15%; in assay [6], -8.55%.

For the compound `C#CC(C)(C)Nc1ccccc1`, the growth inhibition in assay [1] was -10.8%; in assay [2], 2.9%; in assay [3], -6.6%; in assay [4] it was -6.2%; in assay [5], -4.95%; in assay [6] it was 4.9%.

With `CCCCC(CN(C)C)C(=O)/C=C/c1ccccc1` (stereo unspecified), the growth inhibition in assay [1] was 23.2%; in assay [2], 2.9%; in assay [3], 32.9%; in assay [4], -0.7%; in assay [5], 17.4%; in assay [6] it was 27.8%.

Take `O=C1Nc2noc(=O)nc2NO1`: the growth inhibition is 13.1% in assay [1]; 4.8% in assay [2]; -0.35% in assay [3]; -2.5% in assay [4]; -22.4% in assay [5]; -18.5% in assay [6].

Turning to `CCN(CC)c1ccc(C=O)cc1`, the growth inhibition was 6.8% in assay [1]; -11.1% in assay [2]; -36.5% in assay [3]; -6.4% in assay [4]; 13.2% in assay [5]; -11.1% in assay [6].

Source of the values: PubChem BioAssay (NCI).
